Consider 11 compounds from PubChem BioAssay (NCI).

This is part of a sample that, as a whole, favours compounds with a hit. Of some 83,000 tested, about 20% had one in any assay.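 Negative percent growth values reflect cell death: -40 means 40% of the cells present at the start died, and -100 means all died.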 Values without a mark were called inactive. Calls of active or inactive are those of the source. The calls were made as follows: active = growth percent below 10; inactive = the rest.

Test systems include HCT-15 colon; HT29 colon; SNB-75 CNS; SNB-19 CNS; U251 CNS; PC-3 prostate; SK-MEL-5 melanoma; UACC-62 melanoma; LOX IMVI melanoma; SK-MEL-28 melanoma.
Experiment in all cases: NCI-60 one-dose screen, 48 h (100 = growth as untreated, 0 = no growth, -100 = all killed)
Common to all, as to conditions: 10 µM unless noted

Consider `COc1cc(CNC(=O)C[C@H](C)CCC=C(C)C)ccc1OCc1cn(-c2ccccc2F)nn1`, for which the growth in the assay on HCT-15 colon is 82.8%; with HT29 colon, 97.4%; with SNB-75 CNS, 10.6%; with SNB-19 CNS, 55.7%; with U251 CNS, 61.6%; in the assay on PC-3 prostate it was 87.9%. Moreover, the growth was 70.8% in the assay with SK-MEL-5 melanoma, 69.5% in the assay with UACC-62 melanoma, 76.7% in the assay with LOX IMVI melanoma and 94.9% in the assay with SK-MEL-28 melanoma.

Turning to `CC(C)(C)c1cc(-c2cc(-c3ccccc3)[nH]c(=O)c2C#N)cc(C(C)(C)C)c1`, the growth was 56.6% in the assay on HCT-15 colon; 88.8% with HT29 colon; -32% (active) in the assay on SNB-75 CNS; 25.7% in the assay with SNB-19 CNS; -22% (active) with U251 CNS; 53.3% in the assay on PC-3 prostate. Moreover, the growth was 74.5% in the assay with SK-MEL-5 melanoma, 68.3% in the assay on UACC-62 melanoma, 49.2% in the assay on LOX IMVI melanoma and 78.5% in the assay with SK-MEL-28 melanoma.

Consider `CC(C)C[C@H](NC(=O)CNC(=O)C[C@H]1O[C@@H]2OC3(C)CC[C@H]4[C@H](C)CC[C@@H]([C@H]1C)[C@@]24O3)B(O)O`, for which the growth with HCT-15 colon is 33.1%; in the assay with HT29 colon, -43.6% (active); with SNB-75 CNS, -34.8% (active); with SNB-19 CNS it was 28.2%; in the assay with U251 CNS, 17.4%; in the assay with PC-3 prostate, 9.34% (active). Besides, the growth was -87.6% (active) in the assay with SK-MEL-5 melanoma, -81.2% (active) with UACC-62 melanoma, -83.6% (active) with LOX IMVI melanoma and -34.4% (active) in the assay on SK-MEL-28 melanoma.

Turning to `Cc1ccc(Nc2nnc(-c3c[nH]c4ccccc34)o2)c(C)c1`, the growth with HCT-15 colon is 8.92% (active); in the assay with HT29 colon, -37.9% (active); with SNB-75 CNS it was 27.3%; in the assay on SNB-19 CNS, 31.3%; in the assay on U251 CNS, 5.02% (active); in the assay with PC-3 prostate, 28.7%. Further, the growth with SK-MEL-5 melanoma is 6.62% (active); in the assay with UACC-62 melanoma, 7.3% (active); with LOX IMVI melanoma it was 1.68% (active); in the assay with SK-MEL-28 melanoma, 54.5%.

For the compound `COc1cncc(-c2ccc3ncnc(N4CCc5ccc(Cl)cc54)c3c2)c1`, the growth with HCT-15 colon is 11.9%; in the assay on HT29 colon, 31.4%; in the assay with SNB-75 CNS it was 24.3%; in the assay on SNB-19 CNS, 35.9%; with U251 CNS, 51%; in the assay on PC-3 prostate, 6.75% (active). In addition, the growth with SK-MEL-5 melanoma was -16.7% (active); in the assay with UACC-62 melanoma, 16.3%; in the assay on LOX IMVI melanoma, 6.64% (active); in the assay on SK-MEL-28 melanoma, 48.6%.

`C=CC(=O)N1CCN(c2ccc3nc4c(nc3c2C(F)(F)F)C(=O)c2ncccc2C4=O)CC1`: the growth in the assay on HCT-15 colon was 1.18% (active); in the assay with HT29 colon it was 11.8%; in the assay on SNB-75 CNS it was 82.3%; in the assay on SNB-19 CNS, 32.3%; in the assay with U251 CNS it was -17.3% (active); in the assay with PC-3 prostate, -4.79% (active). Also, the growth in the assay on SK-MEL-5 melanoma is -98.6% (active); in the assay on UACC-62 melanoma, -60% (active); with LOX IMVI melanoma it was -8.11% (active); in the assay with SK-MEL-28 melanoma, 30.5%.

On to `O=c1[nH]c2ccccc2cc1COc1ccc(Nc2nccc(-c3ccc(Cl)cc3)n2)cc1`, for which the growth is 101% in the assay with HCT-15 colon; 105% with HT29 colon; 60.5% with SNB-75 CNS; 93.4% in the assay on SNB-19 CNS; 86.5% in the assay with U251 CNS; 106% in the assay with PC-3 prostate. The growth in the assay on SK-MEL-5 melanoma is 99.1%; with UACC-62 melanoma, 94.4%; with LOX IMVI melanoma it was 96%; with SK-MEL-28 melanoma it was 105%.

With `CC(Nc1ncnc2ccc(-c3ccc4oc(N)nc4c3)cc12)c1ccccc1` (stereo not given), the growth in the assay with HCT-15 colon is 5.13% (active); in the assay with HT29 colon, 29.5%; with SNB-75 CNS it was -82.8% (active); in the assay with SNB-19 CNS it was 20.3%; in the assay with U251 CNS, -22.8% (active); in the assay on PC-3 prostate, 34.4%. The growth in the assay with SK-MEL-5 melanoma was -75.3% (active); with UACC-62 melanoma, 11.9%; in the assay with LOX IMVI melanoma, -97.7% (active); with SK-MEL-28 melanoma it was 17.4%.

As for `Cc1cc(C)c2[nH]c(=O)c(C(c3nnnn3Cc3ccc4c(c3)OCO4)N3CCN(C)CC3)cc2c1` (stereo not given), the growth with HCT-15 colon is 110%; with HT29 colon it was 110%; in the assay with SNB-75 CNS, 115%; with SNB-19 CNS it was 101%; with U251 CNS it was 104%; in the assay with PC-3 prostate it was 111%. Besides, the growth in the assay with SK-MEL-5 melanoma was 107%; in the assay on UACC-62 melanoma it was 104%; in the assay with LOX IMVI melanoma, 100%; in the assay with SK-MEL-28 melanoma, 105%.

Take `COc1c2c(cc3c1C(CCc1ccccc1)N(C)CC3)OCO2` (stereo not given): the growth in the assay on HCT-15 colon is 9.64% (active); with HT29 colon, -13.3% (active); in the assay on SNB-75 CNS, -1.4% (active); in the assay on SNB-19 CNS, 8.54% (active); in the assay with U251 CNS, -32.5% (active); in the assay with PC-3 prostate it was 12.7%. Further, the growth is -98.2% (active) in the assay on SK-MEL-5 melanoma, -24% (active) in the assay with UACC-62 melanoma, -92% (active) in the assay on LOX IMVI melanoma and -5.44% (active) in the assay with SK-MEL-28 melanoma.

`FC(F)(F)c1cc2c(Cl)ncnc2n1CCN1CCOCC1`: the growth in the assay with HCT-15 colon is 2.39% (active); with HT29 colon, 81.2%; in the assay with SNB-75 CNS, 53.5%; in the assay with SNB-19 CNS, 43.4%; in the assay on U251 CNS it was 78.5%; in the assay on PC-3 prostate, 88.2%. The growth in the assay on SK-MEL-5 melanoma is 88.2%; in the assay with UACC-62 melanoma, 64.7%; with LOX IMVI melanoma, -12.7% (active); with SK-MEL-28 melanoma, 74.1%.
